Over roughly 33,000 sequences, “E-score (-0.5 to 0.5)” has its median near -0.054; the highest 2% begin near 0.35. The entries come from a sample that favours the highest values as a whole.
The sequences below were run against T1, Stb5 (UniProt P38699) (assay: PBM E-score (8-mer binding enrichment) (E-score (-0.5 to 0.5)); higher = stronger / more preferred TF binding). Conditions: protein concentration: 200 nM; construct: GST-full length.
T1 sequence: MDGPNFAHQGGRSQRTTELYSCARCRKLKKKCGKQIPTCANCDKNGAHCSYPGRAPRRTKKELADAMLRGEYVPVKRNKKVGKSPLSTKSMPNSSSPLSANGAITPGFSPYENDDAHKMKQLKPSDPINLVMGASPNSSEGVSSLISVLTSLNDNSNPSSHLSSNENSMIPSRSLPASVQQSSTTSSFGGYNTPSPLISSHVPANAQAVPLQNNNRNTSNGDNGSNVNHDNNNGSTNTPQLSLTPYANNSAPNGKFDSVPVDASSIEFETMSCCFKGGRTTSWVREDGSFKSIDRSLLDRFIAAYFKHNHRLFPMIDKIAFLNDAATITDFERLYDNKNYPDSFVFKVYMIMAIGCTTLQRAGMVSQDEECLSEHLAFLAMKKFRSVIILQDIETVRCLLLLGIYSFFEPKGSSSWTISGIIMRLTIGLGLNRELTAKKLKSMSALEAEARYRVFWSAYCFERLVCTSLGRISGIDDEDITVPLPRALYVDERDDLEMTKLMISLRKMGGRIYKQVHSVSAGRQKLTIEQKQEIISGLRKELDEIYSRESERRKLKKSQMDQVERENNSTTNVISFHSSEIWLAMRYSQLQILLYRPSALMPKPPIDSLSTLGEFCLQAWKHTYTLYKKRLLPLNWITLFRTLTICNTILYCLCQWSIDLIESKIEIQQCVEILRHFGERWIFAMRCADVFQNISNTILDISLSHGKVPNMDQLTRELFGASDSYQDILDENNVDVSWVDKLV
Protocol: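 Universal 'all 10-mer' protein binding microarrays (Agilent AMADID 015681) probed with GST-tagged S. cerevisiae TFs (full-length or DBD) made by in vitro transcription/translation (PURExpress), about 100-200 nM. Bound TF was detected with fluorescent anti-GST. Each ungapped 8-mer (which stands for itself and its reverse complement) is scored by the PBM enrichment score (E-score), a modified Wilcoxon-Mann-Whitney statistic from -0.5 to +0.5, computed with the Universal PBM Analysis Suite. Scale: above 0.35 generally sequence-specific binding.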

Q: For CCAGACGG, which “PBM E-score” value is on record?
A: 0.179

Q: Which “PBM E-score” value does the source give for CTGAATCA here?
A: -0.177

Q: How did the “PBM E-score” value turn out when GTTGAGGA was run?
A: -0.203

Q: Which “PBM E-score” value does the source give for CGGAGGGC here?
A: -0.0349

Q: For CGCTTGGA, which “PBM E-score” value is on record?
A: -0.0324

Q: Which “PBM E-score” value does the source give for ATTCCCGC here?
A: 0.4

Q: With CCATGGCA as the sequence, how does the “PBM E-score” value read?
A: -0.0516

Q: Which “PBM E-score” value does the source give for CCATCTAA here?
A: -0.192

Q: ACACCCGG was tested. Which “PBM E-score” value did it give?
A: 0.234

Q: Which “PBM E-score” value does the source give for CATTACCG here?
A: 0.205

Q: Which “PBM E-score” value does the source give for CCGACGGA here?
A: 0.394

Q: For ACGGTGTG, which “PBM E-score” value is on record?
A: 0.288

Q: CCCCGAGG was tested. Which “PBM E-score” value did it give?
A: 0.148

Q: Which “PBM E-score” value does the source give for AATGAGAG here?
A: -0.228

Q: CGACCGCC was tested. Which “PBM E-score” value did it give?
A: 0.255

Q: How did the “PBM E-score” value turn out when ACGTCCGC was run?
A: 0.367

Q: Which “PBM E-score” value does the source give for CAGCACTG here?
A: -0.172

Q: For GCCGCCGA, which “PBM E-score” value is on record?
A: 0.329

Q: For CTGTGTCC, which “PBM E-score” value is on record?
A: 0.136

Q: How did the “PBM E-score” value turn out when CATGTCCG was run?
A: 0.273

Q: AGGCGGAA was tested. Which “PBM E-score” value did it give?
A: 0.131

Q: Which “PBM E-score” value does the source give for ACACCGCC here?
A: 0.459

Q: With ACGGAGAA as the sequence, how does the “PBM E-score” value read?
A: 0.188

Q: For GGGCGGTA, which “PBM E-score” value is on record?
A: 0.346

Q: AAAGTCTC was tested. Which “PBM E-score” value did it give?
A: -0.145

Q: With ATAAGGGC as the sequence, how does the “PBM E-score” value read?
A: 0.0814

Q: Which “PBM E-score” value does the source give for CGCCTGGA here?
A: -0.0581

Q: With AACGAACC as the sequence, how does the “PBM E-score” value read?
A: -0.116

Q: For CAGTTGCC, which “PBM E-score” value is on record?
A: -0.0751

Q: How did the “PBM E-score” value turn out when GACGCCGC was run?
A: 0.406

Q: For CCGACAGC, which “PBM E-score” value is on record?
A: 0.341

Q: Which “PBM E-score” value does the source give for AGCGATGA here?
A: 0.0899

Q: How did the “PBM E-score” value turn out when CGACCGAC was run?
A: 0.271

Q: For CCACCGTC, which “PBM E-score” value is on record?
A: 0.246

Q: How did the “PBM E-score” value turn out when ACCCCGAC was run?
A: 0.444

Q: With AGTCCGTA as the sequence, how does the “PBM E-score” value read?
A: 0.284

Q: Which “PBM E-score” value does the source give for AACCGACC here?
A: 0.244

Q: With GACGGACA as the sequence, how does the “PBM E-score” value read?
A: 0.372

Q: For CAGTGCGC, which “PBM E-score” value is on record?
A: -0.135

Q: CCCCGCGG was tested. Which “PBM E-score” value did it give?
A: 0.349

Q: How did the “PBM E-score” value turn out when CCCCGATA was run?
A: 0.339

Q: For AAAACGCC, which “PBM E-score” value is on record?
A: 0.368

Q: For ATAAAGAG, which “PBM E-score” value is on record?
A: -0.0867

Q: With AAGTACCC as the sequence, how does the “PBM E-score” value read?
A: 0.0204

Q: With TCCTCCGA as the sequence, how does the “PBM E-score” value read?
A: 0.157

Q: How did the “PBM E-score” value turn out when ACTGCGCG was run?
A: 0.122

Q: With CGCATAAA as the sequence, how does the “PBM E-score” value read?
A: -0.127

Q: Which “PBM E-score” value does the source give for AGTCCGAT here?
A: 0.414

Q: With AGCTGTGA as the sequence, how does the “PBM E-score” value read?
A: -0.266

Q: Which “PBM E-score” value does the source give for AGCATGGC here?
A: -0.178

Q: How did the “PBM E-score” value turn out when AGCGAGAC was run?
A: -0.0631

Q: For AATTCCCA, which “PBM E-score” value is on record?
A: -0.261

Q: How did the “PBM E-score” value turn out when CATAGAGG was run?
A: -0.173

Q: With AAACTCCT as the sequence, how does the “PBM E-score” value read?
A: 0.0448

Q: With AACTCCAT as the sequence, how does the “PBM E-score” value read?
A: 0.144

Q: How did the “PBM E-score” value turn out when CCCCCGGG was run?
A: 0.237

Q: How did the “PBM E-score” value turn out when GAAGCGGA was run?
A: 0.282

Q: With ATAAGTAC as the sequence, how does the “PBM E-score” value read?
A: 0.133

Q: With ACCGGACA as the sequence, how does the “PBM E-score” value read?
A: 0.321

Q: CGCGGGAA was tested. Which “PBM E-score” value did it give?
A: 0.272

Q: CCTTTTGA was tested. Which “PBM E-score” value did it give?
A: -0.106

Q: How did the “PBM E-score” value turn out when CCAATCTA was run?
A: -0.0421

Q: GCGGCGGA was tested. Which “PBM E-score” value did it give?
A: 0.333

Q: For AATCATTG, which “PBM E-score” value is on record?
A: -0.314

Q: How did the “PBM E-score” value turn out when CTAACTCC was run?
A: 0.288

Q: Which “PBM E-score” value does the source give for ACGCCATG here?
A: -0.293

Q: How did the “PBM E-score” value turn out when AGGTAGTA was run?
A: 0.0131

Q: How did the “PBM E-score” value turn out when TCGCCCCA was run?
A: -0.317

Q: How did the “PBM E-score” value turn out when AGGAGTCA was run?
A: -0.194

Q: For AACGGACG, which “PBM E-score” value is on record?
A: 0.224

Q: How did the “PBM E-score” value turn out when AAAACACG was run?
A: -0.0278

Q: With CGTTGGAC as the sequence, how does the “PBM E-score” value read?
A: -0.0247

Q: With AGCCGGCG as the sequence, how does the “PBM E-score” value read?
A: 0.248

Q: How did the “PBM E-score” value turn out when ATGGTCTA was run?
A: -0.23

Q: For ACCGGGGC, which “PBM E-score” value is on record?
A: 0.359

Q: Which “PBM E-score” value does the source give for ATTTCACA here?
A: -0.157

Q: AATCGGAC was tested. Which “PBM E-score” value did it give?
A: 0.362

Q: AGCTACAG was tested. Which “PBM E-score” value did it give?
A: -0.215

Q: With CGGTACTA as the sequence, how does the “PBM E-score” value read?
A: 0.474

Q: How did the “PBM E-score” value turn out when ACGGGCAG was run?
A: -0.0575

Q: For GAAGTTCA, which “PBM E-score” value is on record?
A: -0.189

Q: Which “PBM E-score” value does the source give for AGGCATCC here?
A: -0.261

Q: For AACTCCGG, which “PBM E-score” value is on record?
A: 0.436

Q: Which “PBM E-score” value does the source give for CGAGCGGA here?
A: 0.385

Q: For CCCGACAA, which “PBM E-score” value is on record?
A: 0.328

Q: How did the “PBM E-score” value turn out when CTGATAGA was run?
A: -0.0917

From the supplement of paper PMC3334620
